From PubChem BioAssay AID1259343 (VanderVen Lab, College of Veterinary Medicine, Cornell …, 2017) come the findings set out here.

As a reminder, the inhibition is the relative decrease from the control value, in per cent.

The whole screen tested about 6,200 compounds, of which about 2,900 (47%) were called active. So high a share suggests a set chosen from earlier hits. Some of the results follow. Unmarked numbers belong to inactive results. Cut-off read from the data, not from the text of the source: active = inhibition above about 50%; inactive = the rest.

The nature of this assay: Mycobacterium tuberculosis growth inhibition, primary screen (AID 1259343). The settings on record: inhibition: at 10 µM, stronger effect = higher value; outcome: 10 uM.
For `CCOc1ccc(C(=O)Nc2cc(-c3cccs3)nn2-c2nc(C)cc(=O)[nH]2)cc1`, the inhibition was 93.9% (active).
As to `Cc1ccccc1CCNC(=O)Cn1c(-c2cccs2)n[nH]c1=S`, the inhibition is 1.7%.
As to `CC(=O)Nc1ccc(OCc2cccc(F)c2)c(Cl)c1`, the inhibition was 85.1% (active).
Take `Cc1ccn2c(=O)nc(SCc3ccc(F)cc3)nc2c1`: the inhibition is 1.46%.
Consider `COc1cc(C2=NC(=Cc3ccc(N4CCOCC4)s3)C(=O)O2)cc(OC)c1OC`, for which the inhibition was 79.7% (active).
As to `C(=NNc1ccccc1)c1c[nH]c2ccccc12`, the inhibition is 52% (active).
With `Cc1cc(C)n2nc(SCC(=O)Nc3ccc(C(C)C)cc3)nc2n1` the figure was 84.4% (active).
Take `Oc1c(C(c2ccncc2)N2CCOCC2)cc(Cl)c2cccnc12` (stereo not given): the inhibition was 101% (active).
The figure for `OC(C#Cc1ccccc1)C#CC(O)(c1ccccc1)c1ccccc1` (stereo not given) is -2.57%.
As to `CCC(CC)C(=O)Nc1cc(-c2cccs2)nn1-c1nc(C)c(C)c(=O)[nH]1`, the inhibition is -21.5%.
As to `C#CCN(CC=C)Cc1nc(-c2ccc(Cl)cc2)oc1C`, the inhibition is 14.8%.
As for `Cc1nn(CC(C)C)c2sc(C(=O)NCC3CC3)cc12`, the inhibition was 3.65%.
For the compound `CCCc1ncc(CN2CCCC(C(=O)Nc3ccc(-c4cccc(OC)c4)cc3)C2)cn1` (stereo not given), the inhibition was 68.2% (active).
For `O=c1c(-c2ccc3c(c2)OCCO3)c(C(F)(F)F)oc2cc(O)ccc12`, the inhibition is 104% (active).
With `CN(Cc1nc2ccccc2c(=O)[nH]1)C(=O)c1cccc(Cl)c1Cl`, the inhibition is 44.4%.
For `Brc1ccccc1C=Nc1ccc2c(c1)OCO2`, the inhibition is 94.3% (active).
In the case of `Cc1nc(-n2nc(-c3ccco3)cc2NC(=O)C2CC2)[nH]c(=O)c1C`, the inhibition is 99.8% (active).
As to `CCc1c(C)nc2c(O)cccn2c1=O`, the inhibition is 92.4% (active).
Consider `COc1cc(/C=C/C(=O)O)ccc1O`, for which the inhibition is 37.7%.
With `CN(C)C(=O)C1(CNC(=O)Nc2ccc(F)c(C(F)(F)F)c2)CCCC1`, the inhibition was 4.66%.
As for `N#Cc1c(F)cccc1N1CCN(c2ccccc2O)CC1`, the inhibition was -21.1%.
In the case of `CCCc1cc(=O)[nH]c(-n2nc(C)cc2NC(=O)c2ccc(Br)cc2)n1`, the inhibition is 99.8% (active).
The figure for `Cc1noc(CN(C)C(=O)c2cc(C(C)C)no2)n1` is -37.1%; for `O=C(CCl)N1CCN(Cc2ccc(Cl)s2)CC1` it is -19.9%; for `Oc1ccc(N=Nc2nn[nH]n2)c(O)c1` it is 61.7% (active).
Regarding `C(=NC1=NN(c2ccccc2)CC1)N1CCCCCC1`, the inhibition is -7.42%.
Take `Clc1ccc2c(c1)C(N1CCNCC1)=Nc1ccccc1O2`: the inhibition is 81.5% (active).
`Cc1nc(NC(=O)CNC(=O)Cc2cccc(F)c2)sc1SCC#N`: the inhibition was 81.8% (active).
Take `COc1ccc(OCCSC2=Nc3ccccc3C3CC=NN23)cc1` (stereo not given): the inhibition is 45.9%.
For the compound `O=c1c(Oc2ccccc2F)coc2cc(O)ccc12`, the inhibition is 11.6%.
With `Clc1ccc(-n2cccc2CN2CCc3c([nH]c4ccccc34)C2c2ccccn2)nc1` (stereo not given) the figure was 37.9%.
For `Brc1cccc(OCCN2CCc3ccccc3C2)c1`, the inhibition is 38.6%.
With `CCc1ccc(CNC(=O)c2cc(F)ccc2Br)s1` the figure was 59.5% (active).
Turning to `CCCc1nc(-c2ccc(S(N)(=O)=O)cc2)cs1`, the inhibition was -6.09%.
In the case of `N#Cc1ccc(S(=O)(=O)N2CCC(Cc3ccc(C(F)(F)F)cc3)CC2)cc1`, the inhibition is 71.7% (active).
Regarding `Cc1ccc(CN(C)Cc2nc(-c3ccc4c(c3)OCO4)no2)o1`, the inhibition was 90.8% (active).
On to `Clc1ccc(C(c2ccc(Cl)cc2)N2CCNCC2)cc1`, for which the inhibition is 42.8%.
As for `O=C(Nc1cccc(-c2noc(C3CC3)n2)c1)C1CCOCC1`, the inhibition was 11.2%.
Turning to `NC(=O)c1ccc2nc(-c3ccc(Oc4ccc(Cl)cc4)cc3)[nH]c2c1`, the inhibition is 64.4% (active).
`CS(=O)(=O)Nc1c(Cl)c(Cl)c(Cl)c(Cl)c1Cl`: the inhibition is 84% (active).
With `Fc1cccc(Nc2cc3[nH]c(-c4cccc(F)c4)cc3cn2)c1` the figure was 30.6%; with `Clc1ccc(Nc2nccc3c2ncn3Cc2ccccc2)cc1`, 57.3% (active); with `CN(C)S(=O)(=O)c1ccc(CNc2cc(F)ccc2Cl)o1`, -3.01%.
The figure for `CC(NC(=O)C1CC(c2cccc(F)c2)=NO1)c1ccc(F)cc1F` (stereo not given) is 84.1% (active); for `CCn1c(SCC(=O)Nc2ccc(I)cc2)nnc1-c1ccco1` it is 10.3%.
The figure for `O=C(CCCc1cccs1)N1CCN(c2ccccc2O)CC1` is 13%.
Consider `NC(Cc1ccc(F)cc1)c1csc(Nc2nccc(C(F)(F)F)n2)n1` (stereo not given), for which the inhibition is 66.7% (active).
For `CC1CCN(S(=O)(=O)NCc2cc(-c3ccccc3)on2)CC1`, the inhibition is 20.4%.
The figure for `C=C(C)CN=c1scc(-c2ccco2)n1N=Cc1ccc(O)cc1O` is 89.4% (active).
`NC(=O)c1ccc(OCc2cc(Cl)c3c(c2)OCO3)cc1`: the inhibition was 35.7%.
The figure for `COC(=O)C(C)Sc1ncnc2sc(C)c(C)c12` (stereo not given) is -21%; for `Cc1ccc(OCC2CN(C(=O)COc3ccccc3C)CCO2)cc1` (stereo not given) it is 75.9% (active).
The figure for `FC(F)(F)c1nc2n(n1)C(c1ccc(Cl)cc1)C1=C(N2)c2ccccc2SC1` (stereo not given) is 36.9%; for `C(=Cc1ccccc1)C=NNc1ncnc2ccccc12` it is 99.2% (active); for `COC(=O)c1c(N)sc2c1CCC(C(C)(C)C)C2` (stereo not given) it is -34.2%.
Consider `CC(C(N)=O)N1CCC(c2nc3cc(Cl)ccc3s2)CC1` (stereo not given), for which the inhibition is 38%.
Turning to `COc1ccc(COc2ccc(N(C)C(N)=O)cc2)c(Cl)c1`, the inhibition was 15.9%.
With `CC(C)(C)n1nc(C2CC2)cc1C(=O)NCC1Cc2ccccc2O1` (stereo not given) the figure was -7.17%.
Regarding `COc1cccc(C(=O)Nc2ccc(S(=O)(=O)C(F)F)cc2)c1`, the inhibition was -1.65%.
Regarding `CCCCCCCCCCCCCCCCCCN(C)C`, the inhibition is 98.2% (active).
With `Cc1ccc(S(=O)(=O)Nc2nc(-c3ccc(F)c(F)c3)cs2)cc1` the figure was 80.1% (active).
`Cc1ccc(C)c(N2CCN(C(=O)c3ccc4c(=O)nc5c(-c6ccccc6)n[nH]n5c4c3)CC2)c1`: the inhibition was 46.6%.
Consider `CCOc1cc(C)ccc1NC(=O)CN1Cc2ccccc2C1`, for which the inhibition is 14.2%.
With `COC(=O)C1=C(C(=O)OC)C2=S(SC(c3ccc(OC)cc3)=C2)S1` (stereo not given) the figure was 7.91%.
Regarding `Cc1ccc(-n2nnc(C(=O)OCc3ccccc3C)c2C)cc1`, the inhibition is 93.8% (active).
With `CCc1cc(=O)[nH]c(-n2nc(C)cc2NC(=O)c2cccs2)n1`, the inhibition is -29.6%.
On to `CCc1ccc(C(C)NC(=O)CCl)cc1` (stereo not given), for which the inhibition is 68.1% (active).
`COc1ccc(NC(=O)N(Cc2ccco2)C(C)c2nc3ccccc3c(=O)n2-c2ccccc2)cc1` (stereo not given): the inhibition was -7.33%.
`O=C(Cc1cc(-c2cc3ccccc3o2)on1)Nc1ccon1`: the inhibition is 18.9%.
`c1csc(Cn2nnnc2Sc2ncnc3sccc23)c1`: the inhibition was -23.8%.
